# Screens deposited in PubChem by National Center for Advancing Translational Sciences (NCATS).
# The list is not random: actives were taken first. Their share in the collection is about 0.43%.
# GAA glycogen mod: GAA glycogen-cleavage inhibition or activation; P10253; recombinant GAA, glycogen substrate, Amplex Red glucose oxidase fluorescence; Potency, µM (series often up to 76.4 µM), inactives show at the highest dose activity change, negative = inhibition, usual class: inhibitors; 0.38% of 300,000 active; AID 2100;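 note: potency is the fitted concentration of half-maximal effect; 0% = full enzyme reaction and -100% = no-enzyme basal signal; the screen sought inhibitors and activators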
#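 Recombinant human enzyme (4 nM); glycogen substrate; 37 C, 40 min, pH 5.0. Readout: coupled glucose oxidase/Amplex Red fluorescence.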
# aGlu spleen mod: lysosomal alpha-glucosidase (human) modulation | 0.006% of 240,000 active | human spleen homogenate, 4-MU-alpha-glucoside fluorescence | P10253 | Potency, µM (series often up to 79.9 µM), for inactives: at the top dose activity change, negative = inhibition, hits mostly inhibitors | AID 2112;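 note: potency is the fitted concentration of half-maximal effect; 0% = enzyme with vehicle and -100% = no enzyme basal signal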
#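 Compounds were titrated against alpha-glucosidase in spleen homogenate at pH 5.0, with 1 mM 4-methylumbelliferyl substrate for 40 min at 37 C. Reactions were quenched with pH 10 NaOH/glycine and fluorescence measured.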
# GLA inh pH 4.5: blocks human alpha-galactosidase A at pH 4.5 | P06280 | purified enzyme, 4-MU-alpha-Gal fluorescence, pH 4.5 | activity change, negative = inhibition, % at 105 µM | 230,000 tested, under 10 active;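 note: 0% = full activity with enzyme and -100% = basal without enzyme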
# Target sequence (P06280 whole entry, looked up): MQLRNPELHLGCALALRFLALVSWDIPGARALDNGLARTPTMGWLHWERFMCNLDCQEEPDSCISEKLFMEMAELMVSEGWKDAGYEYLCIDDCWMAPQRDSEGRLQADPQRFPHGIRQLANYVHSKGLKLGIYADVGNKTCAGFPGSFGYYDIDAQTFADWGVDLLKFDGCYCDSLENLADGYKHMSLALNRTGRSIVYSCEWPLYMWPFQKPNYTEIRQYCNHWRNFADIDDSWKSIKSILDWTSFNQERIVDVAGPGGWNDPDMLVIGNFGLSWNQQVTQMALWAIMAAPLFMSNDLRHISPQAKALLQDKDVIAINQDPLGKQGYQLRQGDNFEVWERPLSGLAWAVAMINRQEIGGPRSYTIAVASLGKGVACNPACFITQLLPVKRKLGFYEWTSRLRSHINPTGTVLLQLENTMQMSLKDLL
# N370S GC mod: inhibitors or activators of N370S glucocerebrosidase for Gaucher disease; Potency, µM (titrated, usually from 59.4 µM), for the others: at the top dose activity change, negative = inhibition, actives largely listed as inhibitors; N370S GC spleen homogenate, 4MU-glucoside fluorescence; 0.092% of 330,000 active; P04062; AID 2101;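 note: potency is the fitted concentration of half-maximal effect; 0% = full enzyme activity and -100% = no enzyme basal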
# aGal spleen mod: inhibits or activates alpha-galactosidase in human spleen homogenate; P06280; human spleen homogenate, 4MU-alpha-Gal fluorescence, 40 min; Potency, µM (top dose mostly 80 µM), for inactives: at the top dose activity change, negative = inhibition, actives largely listed as inhibitors; 0.008% of 240,000 active; AID 2107;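 note: potency is the fitted concentration of half-maximal effect; 0% = enzyme with vehicle and -100% = no enzyme basal signal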
#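 Inhibition or activation of alpha-galactosidase in human spleen homogenate is scored by 4-MU fluorescence after 40 min at 37C, pH 5.0, with 1 mM substrate. AC50s come from concentration-response fitted to the Hill equation.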
# GAA inh: inhibitors of human lysosomal alpha-glucosidase; P10253; purified human GAA, 4-MU-alpha-glucoside fluorescence; Potency, µM (titrated, usually from 76.9 µM), inactives show top-dose activity change, negative = inhibition, usual class: inhibitors; 0.005% of 200,000 active; AID 1466;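 note: potency is the fitted concentration of half-maximal effect; plate controls were uninhibited enzyme wells for no effect and no-enzyme background for full effect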
#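 Compounds are titrated up to 77 uM against 4 nM human enzyme. Substrate 4-methylumbelliferyl-alpha-D-pyranoside (400 uM) reacts 20 min at room temperature in pH 5.0 buffer; liberated 4-methylumbelliferone is read at 440 nm.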
# * marks the source's active call; other numbers are inactive results; ? = inconclusive; . = no result shown; [ ] = dose if it differs, or a comment. Calls come from the whole dose curve; as a rule, active = well fitted curve in the direction sought with a large enough effect; inconclusive = small, poorly fitted or top-dose-only effect, or another doubt; inactive = no such curve, though single readings can be large; an effect the other way counts as inactive or inconclusive.
SMILES,GAA glycogen mod,aGlu spleen mod,GLA inh pH 4.5,N370S GC mod,aGal spleen mod,GAA inh
Cc1ccn2c(C(=O)NN=C3CCCCCCC3)c(C)nc2c1,39.8µM*,3.2%,0.2,-10.6%,-3.8%,10.5%
S=C([S-])NCCNC(=S)[S-].[Zn+2],.,-0.2%,.,0.8%,-0.6%,.
Cc1c(N=Cc2c(O)n(C)c(=O)c3ccccc23)c(=O)n(-c2ccccc2)n1C,-12.1%,-6.4%,6.2,2.4%,-2.7%,?
Cc1ccc2c(c1)c1c(n2CC(O)CNC2CCCCC2)CCCC1 (centres undefined),-5.4%,-16.5%,1.5,-16.3%,-18.0%,?
Oc1ccc(N2CCN(C(c3cccnc3)c3nnnn3Cc3ccccc3)CC2)cc1 (centres undefined),15.7µM*,2.6%,-5.3,?,6.0%,0.7%
N#Cc1c(/N=C/c2cc3ccccc3s2)sc2c1CCC2,-13.6%,0.2%,8.3,5.4%,4.1%,-7.2%
COc1ccc(-c2nc3ccccn3c2NCc2ccc3c(c2)OCO3)cc1,8.84µM*,-12.4%,-0.8,-26.2%,0.8%,-1.7%
CCOc1cc(CNCCc2ccc(S(N)(=O)=O)cc2)ccc1OCc1ccccc1,1.6%,-1.3%,-2.7,6.31µM*,-11.7%,?
Cc1nc(N)sc1-c1csc(N(C)c2ccc(O)cc2)n1,25.1µM*,-1.3%,-18.4,-26.4%,0.0%,0.8%
Cc1nc(NS(=O)(=O)c2ccccc2)sc1NC(=O)OCCN(C)C,25.1µM*,-4.6%,2.7,4.1%,1.2%,-5.2%
N#C/C(=C\c1ccc(O)c(O)c1)S(=O)(=O)c1ccccc1,7.08µM*,-6.6%,-21.7,-17.0%,2.8%,-6.6%
COc1cc(C(C)C)c2c(c1)S(=O)(=O)N(COc1cc(=O)n3cccc(OCCN4CCCCC4)c3n1)C2=O,.,0.4%,.,?,5.7%,.
CC(NC(=S)NCCc1ccccc1)C(c1cccs1)N1CCN(C)CC1 (centres undefined),-4.1%,-0.4%,-1.5,11.2µM*,-0.9%,0.9%
Cc1ccc(CNc2nc(-c3cccs3)nc3ccccc23)cc1,-11.5%,-6.7%,-1.9,14.1µM*,-17.6%,-10.0%
c1ccc(Nc2nc(-c3ccccc3)nc3ccccc23)cc1,4.5%[76.3 µM],.,.,?,.,.
C=C/C1=C/Cc2ccccc2C(C[N+](=O)[O-])C(C(=O)OC)(C(=O)OC)C1 (centres undefined),.,2.1%[17.4 µM],.,0.8%[12.8 µM],21.2%[17.5 µM],.
O=C(OCCNc1nc(-c2ccccc2)nc2ccccc12)c1cccnc1,-10.3%,-6.4%,3.3,7.08µM*,5.4%,?
c1ccc(-c2nc3ccccn3c2NCc2ccc3c(c2)OCO3)cc1,24.9µM*,6.3%,-27.8,?,12.4%,8.2%
CCCC(C(=O)NCc1cccc(Cl)c1)N1Cc2ccccc2C1=O (centres undefined),7.9%[76.3 µM],.,.,.,.,.
Nc1ccc(NC(=O)NC2CCCCC2)cc1,17.8µM*,-0.2%,-0.5,3.9%,-2.7%,8.6%
COc1ccccc1N1C(=O)CC(N(O)c2ccccc2)C1=O (centres undefined),?,-0.5%,-1.0,-1.7%,-2.1%,1.0%
O=S(=O)(CCc1ccccc1)c1nnnn1-c1ccc(F)cc1Br,.,-0.2%,-10.4,-0.6%,-10.1%,.
O=[N+]([O-])c1ccc(N/N=C/c2c[nH]c3ccccc23)cc1,17.8µM*,-20.1%,-0.8,.,-11.6%,3.7%
COc1ccc(O)c(-c2cc(-c3cccs3)[nH]n2)c1,39.8µM*,1.6%,-1.1,-23.6%[2.35 µM],6.2%,-10.4%
CC1(C)C([N+](=O)[O-])C(c2ccc(F)cc2)NC(c2ccc(F)cc2)C1[N+](=O)[O-] (centres undefined),-3.4%,0.8%,-8.2,6.5%,4.6%,.
SMILES,GAA glycogen mod,aGlu spleen mod,GLA inh pH 4.5,N370S GC mod,aGal spleen mod,GAA inh
CCOc1ccc(NC(=O)N2CCC(CN3CCc4ccccc4C3)CC2)cc1,50.1µM*,.,.,.,.,.
N#Cc1c(/N=C/C=C/c2ccccc2)sc2c1CCCC2,12.5µM*,-19.8%,?,-0.1%,-3.2%,1.7%
COc1ccc(CCNC(=O)c2nc(-c3ccc(Cl)cc3)n3c2CCCCC3)c(OC)c1,6.9%[76.3 µM],.,.,.,.,.
NCCCCCN,.,-4.3%,.,-10.7%,6.5%,.
O=C(O)c1ccc(N/N=C/c2ccc(F)c(F)c2)cc1,?,-9.5%,-18.4,3.8%,8.3%,11.8%
O=C1Nc2ccccc2/C1=N\N=C\c1ccc(O)c(O)c1,6.31µM*,-14.5%,0.2,-0.5%,2.2%,-14.0%
O=C(NNc1cc(N2CCOCC2)nc(N2CCOCC2)n1)c1ccc(Cl)c(Cl)c1,-6.1%,-10.5%,-14.3,10.0%,0.1%,-13.1%
CC/C=C/[C@@H](c1ccccc1)[C@H](C)C(O)CC(=O)SC(C)(C)C (some centres undefined),.,3.0%,.,10.2%,1.5%,.
Oc1ccc(Br)cc1/C=N/n1c(-c2ccccc2)n[nH]c1=S,.,.,.,-2.2%,.,.
CCCCCCC=O,.,-7.6%,.,1.6%,-3.4%,.
CC(=O)c1ccc2c3c(ccc(O)c13)CC2,31.4µM*,1.2%,-0.3,5.6%,-1.1%,4.0%
CN(C)Cc1ccccc1-c1cc(NCc2ccccc2)ncn1,.,6.3%,.,-3.0%,-3.0%,.
Nc1n[nH]c(N)c1N=Nc1ccc2c(c1)OCO2,12.6µM*,-1.9%,-3.0,-11.6%,-3.4%,-7.9%
COc1ccc(/C=N/NC(=O)c2nc(-c3ccccc3)cc(-c3ccccc3)n2)cc1OC,-6.3%,7.5%,-2.0,0.2%,7.0%,-6.7%
O=C(NC(=S)NNC(=O)c1cccs1)c1ccco1,28.2µM*,-18.1%,-5.6,1.6%,-15.5%,-6.0%
O=C(Nc1ccc2nc(SCC(=O)N3CCCC3)sc2c1)c1cccc(F)c1,-3.1%[76.3 µM],.,.,.,.,.
Cc1ccccc1Nc1c(-c2ccccn2)nc2ccccn12,?,-1.1%,-3.0,-9.6%,-1.2%,-2.0%
CC1(C)CC(=O)C=C(NNC(=O)c2ccccc2O)C1,44.7µM*,1.6%,0.4,8.5%,0.1%,-11.1%
CC(C)C[C@H](NC(=O)[C@@H]1CCCN1C(=O)[C@H](Cc1ccccc1)NC(=O)[C@H](C)NC(=O)[C@H](CCC(=O)O)NC(=O)[C@H](C)NC(=O)[C@H](CO)NC(=O)[C@H](CCC(=O)O)NC(=O)[C@H](CC(=O)O)NC(=O)[C@H](CCC(=O)O)NC(=O)[C@H](C)NC(=O)CNC(=O)[C@H](CC(N)=O)NC(=O)[C@@H]1CCCN1C(=O)[C@H](Cc1ccc(O)cc1)NC(=O)[C@@H](NC(=O)[C@H](CCCCN)NC(=O)[C@@H](NC(=O)[C@@H]1CCCN1C(=O)[C@@H](N)CCCNC(=N)N)C(C)C)C(C)C)C(=O)N[C@@H](CCC(=O)O)C(=O)N[C@@H](Cc1ccccc1)C(=O)O,.,4.0%,.,-0.9%,-4.8%,.
Cc1cccc(NC(=O)Cn2cc(C(=O)c3ccco3)c3ccccc32)c1C,-4.0%[76.3 µM],.,.,.,.,.
COc1ccc(C)cc1NCc1cccc(OC)c1OC,-27.4%,-7.0%,0.2,26.5%,-8.1%,?
C=CCn1c(SCC(=O)NC2CCCC2)nc2scc(-c3ccco3)c2c1=O,2.0%,-7.2%,3.4,12.6µM*,-7.5%,-6.7%
COc1cccc(N2CCN(C(=O)C3CCC(CNS(=O)(=O)c4ccc(Br)s4)CC3)CC2)c1 (centres undefined),15.3%[76.3 µM],.,.,.,.,.
COc1ccc(C(O)(C(=O)NNc2ccc(C)cc2)c2cccs2)cc1 (centres undefined),19.8µM*,1.2%,0.7,9.0%,-1.2%,-2.0%
